The source made the active and inactive calls.

Consider four molecules from PubChem BioAssay.

Experiment [1] relates to Wnt5a (protein binding on small-molecule microarray). Briefly: small molecules binding Wnt5a protein – biophysical, small-molecule microarray, 635/667 nm fluorescence, primary screen (AID 1142).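 Further: fluorescence read at 667 nm with signal to noise per printed feature.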 The settings on record: 635 nm fluorescence, higher = more signal.
Experiment [2] in a line: ATP-based viability of Huh7 replicon cells – cell-based, CellTiter-Glo luminescence, basal, 48 h, cytotoxicity control for HCV replication inhibitor project, primary screen (AID 1143).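 Further: Huh7 hepatoma cells carrying a hepatitis C replication reporter with no stimulus; test concentration not given here.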 As to conditions: higher = more signal, called active from +8 up or from −8 down. A general note: In antiviral work, replicon cells carry a viral genome segment that copies itself.
The nature of experiment [3]: basal CRE-LacZ reporter activity in PC12 – cell-based, unstimulated, primary screen (AID 1145). As to conditions: no forskolin, luminescence, 4.5 h, higher = more signal, called active from +8 up or from −8 down.
The nature of experiment [4]: forskolin-driven CRE-LacZ activity in PC12 – cell-based, CRE-LacZ reporter, forskolin-stimulated, primary screen (AID 1146).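 Further: PC12 cells with 6xCRE LacZ reporter stimulated by forskolin 10 µM; beta-galactosidase reporter signal reflecting CREB driven transcription.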 The settings on record: luminescence, 4.5 h, higher = more signal, called active from +8 up or from −8 down.
The target in experiment [5] is Streptavidin (Streptomyces avidinii) (UniProt P22629). As to the kind of experiment: compounds binding control protein streptavidin – biophysical, small-molecule microarray, 635/667 nm fluorescence, artefact control for SMM compound annotation, primary screen (AID 1147).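 Further: signal reflects streptavidin binding to arrayed compounds as a control protein.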 The settings on record: higher = more signal.
Experiment [6] can be described thus: probe aInhba binding on compound microarray – biochemical, small-molecule microarray, 635/667 nm fluorescence, primary screen (AID 1148).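 Further: score merges 667nm spot fluorescence with signal-to-noise for antibody binding to printed compounds.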 The settings on record: higher = more signal.
In experiment [7] the target is Torsin-1A (Homo sapiens) (UniProt O14656). As to the kind of experiment: TOR1A wild-type binding on microarray – cell lysate, small-molecule microarray, lysate, 635/667 nm, primary screen (AID 1149). The settings on record: COS7 hTOR1A-WT lysate, 635 nm fluorescence, higher = more signal.
Experiment [8] shares this target. Briefly: torsin A mutant lysate binding on microarrays – cell lysate, small-molecule microarray, COS7 lysate, 635/667 nm fluorescence, primary screen (AID 1150).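 Further: score pools 667 nm emission and signal to noise measuring lysate protein binding.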 As to conditions: COS7 hTOR1A mutant lysate, 635 nm fluorescence, higher = more signal.
Experiment [9] concerns Sonic hedgehog protein (Shh). As to the kind of experiment: Sonic hedgehog microarray binding compounds – biochemical, small-molecule microarray, 635/667 nm fluorescence, primary screen (AID 1151).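 Further: Shh protein binding to compounds spotted on small-molecule microarray slides; score combines spot fluorescence intensity with signal-to-noise across triplicate slides.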 As to conditions: 635 nm fluorescence, higher = more signal.
The nature of experiment [10]: optical density shifts of acrAB sulA E. coli – strain DRC41, OD650, 48 h, E. coli filamentation inducer project, primary screen (AID 1152).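 Further: E. coli MC1000 strain DRC41 lacking acrAB efflux pump and sulA.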 As to conditions: higher = more signal, called active from +8 up or from −8 down.
A short description of experiment [11]: probe aLefty1 binding on compound microarray – biochemical, small-molecule microarray, 635/667 nm fluorescence, primary screen (AID 1153).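 Further: score merges spot fluorescence with signal-to-noise ratio from the scanned slide images.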 The settings on record: higher = more signal.
Experiment [12] can be described thus: plasmodial surface anion channel blockers, osmotic lysis – cell-based, P. falciparum Indochina, OD700, 1 h, primary screen (AID 1154). As to conditions: P. falciparum Indochina infected RBC osmotic lysis, higher = more signal, called active from +8 up or from −8 down.
Experiment [13] in a line: plasmodial surface anion channel blockers, osmotic lysis – cell-based, P. falciparum Indochina, OD700, 2 h, primary screen (AID 1155).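 Further: lysis reports solute entry through the parasite surface anion channel PSAC.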 The settings on record: P. falciparum Indochina infected erythrocytes, higher = more signal, called active from +8 up or from −8 down.
Experiment [14] is described as follows: changes in parasitized red cell lysis, either direction – P. falciparum Indochina, OD700, 3 h, PSAC antagonist project, primary screen (AID 1156). The settings on record: P. falciparum-infected erythrocytes, osmotic lysis, higher = more signal, called active from +8 up or from −8 down.
Experiment [15] is described as follows: plasmodial surface anion channel blockers, osmotic lysis – cell-based, P. falciparum Indochina, OD700, 18 h, primary screen (AID 1157). As to conditions: P. falciparum Indochina infected erythrocytes, osmotic lysis OD700, 18 h; higher = more signal, called active from +8 up or from −8 down.
A short description of experiment [16]: S6 kinase pathway phospho-S6 level changes – cell-based, A549, cytoblot, luminescence, serum-stimulated, primary screen (AID 1158).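 Further: serum-stimulated A549 lung adenocarcinoma cells; signal is phosphorylated S6 detected by cytoblot immunostaining with HRP secondary.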 The settings on record: 5 h, higher = more signal.
Experiment [17] deals with NADPH oxidase 2 (Homo sapiens) (UniProt P04839). As to the kind of experiment: compounds shifting NOX2 Amplex Red fluorescence – cell-based, HEK293-NOX2, PMA-stimulated, NOX inhibitor project, primary screen (AID 1159). Further: test concentration not given here. As to conditions: 45 min, higher = more signal, called active from +8 up or from −8 down.
Experiment [18] addresses NADPH oxidase 4 (Homo sapiens) (UniProt Q9NPH5). Briefly: compounds shifting NOX4 Amplex Red fluorescence – cell-based, HEK293-NOX4, tetracycline-induced, NOX inhibitor project, primary screen (AID 1160). As to conditions: HEK293-NOX4, Amplex Red H2O2 fluorescence, 45 min; higher = more signal, called active from +8 up or from −8 down.
Experiment [19] has as its target NADPH oxidase 5 (Homo sapiens) (UniProt Q96PH1). Briefly: compounds shifting NOX5 Amplex Red fluorescence – cell-based, HEK293-NOX5, NOX inhibitor project, primary screen (AID 1161). The settings on record: HEK293-NOX5, ionomycin, 45 min, higher = more signal.
The nature of experiment [20]: compound effects on lung adenocarcinoma cell viability – A549, calcein-AM fluorescence, 48 h, basal, profiling panel (AID 1162). Further: test concentration not given here. As to conditions: higher = more signal.

Sequence of NADPH oxidase 2 (Homo sapiens) (P04839 whole entry, looked up): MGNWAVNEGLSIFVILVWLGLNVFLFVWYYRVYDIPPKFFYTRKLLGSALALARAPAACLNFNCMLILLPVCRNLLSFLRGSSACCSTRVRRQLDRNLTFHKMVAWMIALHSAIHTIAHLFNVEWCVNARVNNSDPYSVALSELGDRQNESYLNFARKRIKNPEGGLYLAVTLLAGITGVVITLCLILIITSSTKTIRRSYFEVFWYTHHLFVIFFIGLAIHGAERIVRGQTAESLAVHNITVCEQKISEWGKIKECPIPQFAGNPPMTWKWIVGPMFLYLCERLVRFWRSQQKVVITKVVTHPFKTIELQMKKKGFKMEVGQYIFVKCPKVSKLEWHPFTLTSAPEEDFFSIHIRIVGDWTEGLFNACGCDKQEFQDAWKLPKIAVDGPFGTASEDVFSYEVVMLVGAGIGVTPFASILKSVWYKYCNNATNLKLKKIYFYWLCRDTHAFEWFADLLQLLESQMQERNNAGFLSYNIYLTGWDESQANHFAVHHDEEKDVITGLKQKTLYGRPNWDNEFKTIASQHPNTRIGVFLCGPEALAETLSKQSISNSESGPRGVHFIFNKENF
Sequence of Streptavidin (Streptomyces avidinii) (P22629 whole entry, looked up): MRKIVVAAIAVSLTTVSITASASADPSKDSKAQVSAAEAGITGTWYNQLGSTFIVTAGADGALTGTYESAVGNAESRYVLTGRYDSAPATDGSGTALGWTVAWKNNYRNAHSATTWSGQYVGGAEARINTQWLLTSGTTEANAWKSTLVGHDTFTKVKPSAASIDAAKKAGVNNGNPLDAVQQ
Sequence of NADPH oxidase 4 (Homo sapiens) (Q9NPH5 whole entry, looked up): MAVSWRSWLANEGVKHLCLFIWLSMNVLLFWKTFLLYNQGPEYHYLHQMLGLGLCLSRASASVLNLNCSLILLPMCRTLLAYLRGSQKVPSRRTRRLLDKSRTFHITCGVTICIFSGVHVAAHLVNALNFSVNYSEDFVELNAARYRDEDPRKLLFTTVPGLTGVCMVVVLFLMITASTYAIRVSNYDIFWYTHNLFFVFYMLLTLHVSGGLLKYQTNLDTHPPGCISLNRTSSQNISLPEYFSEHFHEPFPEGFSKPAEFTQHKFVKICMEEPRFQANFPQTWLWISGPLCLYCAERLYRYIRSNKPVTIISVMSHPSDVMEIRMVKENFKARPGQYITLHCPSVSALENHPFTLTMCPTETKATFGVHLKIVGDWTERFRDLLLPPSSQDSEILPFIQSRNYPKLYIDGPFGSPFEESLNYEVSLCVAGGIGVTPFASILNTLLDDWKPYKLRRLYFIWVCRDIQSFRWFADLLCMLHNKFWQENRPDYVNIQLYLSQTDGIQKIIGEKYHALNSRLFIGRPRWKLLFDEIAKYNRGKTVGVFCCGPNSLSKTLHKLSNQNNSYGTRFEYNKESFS
Sequence of NADPH oxidase 5 (Homo sapiens) (Q96PH1 whole entry, looked up): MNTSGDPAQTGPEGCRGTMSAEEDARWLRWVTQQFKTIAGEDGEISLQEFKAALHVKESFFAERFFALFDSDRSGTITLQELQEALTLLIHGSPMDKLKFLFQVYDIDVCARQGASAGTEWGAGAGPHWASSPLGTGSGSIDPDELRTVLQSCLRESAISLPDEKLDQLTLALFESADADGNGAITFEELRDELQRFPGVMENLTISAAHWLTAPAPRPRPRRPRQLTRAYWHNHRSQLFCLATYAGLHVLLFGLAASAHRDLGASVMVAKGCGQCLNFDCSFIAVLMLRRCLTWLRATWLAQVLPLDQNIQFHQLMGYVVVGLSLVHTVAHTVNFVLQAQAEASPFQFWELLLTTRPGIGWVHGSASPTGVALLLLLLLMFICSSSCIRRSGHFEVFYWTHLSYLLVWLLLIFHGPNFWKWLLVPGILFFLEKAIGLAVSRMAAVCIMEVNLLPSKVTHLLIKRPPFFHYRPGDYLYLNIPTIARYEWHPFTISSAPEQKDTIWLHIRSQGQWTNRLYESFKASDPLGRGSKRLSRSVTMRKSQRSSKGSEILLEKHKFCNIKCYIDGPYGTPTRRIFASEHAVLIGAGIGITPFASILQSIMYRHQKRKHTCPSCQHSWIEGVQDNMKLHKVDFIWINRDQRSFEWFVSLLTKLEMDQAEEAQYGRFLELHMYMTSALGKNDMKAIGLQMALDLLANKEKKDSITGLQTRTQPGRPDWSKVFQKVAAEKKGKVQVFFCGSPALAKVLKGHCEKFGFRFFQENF
Sequence of Torsin-1A (Homo sapiens) (O14656 whole entry, looked up): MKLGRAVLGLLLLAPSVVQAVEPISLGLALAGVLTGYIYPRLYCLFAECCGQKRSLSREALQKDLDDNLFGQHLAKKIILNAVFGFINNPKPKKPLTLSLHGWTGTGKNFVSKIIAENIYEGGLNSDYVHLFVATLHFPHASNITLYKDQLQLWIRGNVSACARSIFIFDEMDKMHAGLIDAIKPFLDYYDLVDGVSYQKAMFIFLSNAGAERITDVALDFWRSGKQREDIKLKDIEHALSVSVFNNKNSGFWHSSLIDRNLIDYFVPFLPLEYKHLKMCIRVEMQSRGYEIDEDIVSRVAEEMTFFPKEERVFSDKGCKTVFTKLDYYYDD

Consider `Cc1ccc(S[C@]2(C(=O)NCCN3CCOCC3)CC(=O)N(Cc3cc(C(F)(F)F)cc(C(F)(F)F)c3)[C@@H]2c2ccc(CO)cc2)cc1`, for which the composite z-score in [1] was 0.322; in experiment [5] it was -0.721; in experiment [6] it was -0.0371; with Torsin-1A (Homo sapiens) [7] it was -0.847; in the experiment with Torsin-1A (Homo sapiens) [8], -0.521; in experiment [9], -0.105. For the same molecule, the composite z-score in [11] is -0.0576. Also, the z-score was -2.39 (inactive) in experiment [2]; -0.464 (inactive) in experiment [3]; -1.7 (inactive) in experiment [4]; 2.85 (inactive) in experiment [10]; 1.69 (inactive) in experiment [12]; -0.152 (inactive) in experiment [13]. Further, the z-score was -0.468 (inactive) in experiment [14]; -1.39 (inactive) in experiment [15]; 2.65 in experiment [16]; 0.538 (inactive) in experiment [17]; 0.706 (inactive) in [18]; 0.754 in experiment [19]. The z-score in experiment [20] was 0.422.

For `CC(C)C(=C=CC[C@H](O)c1ccc(OCCO)cc1)C[C@H](O)COCc1ccccc1`, the composite z-score in experiment [1] is 0.317; in experiment [5], 0.192; in [6], -0.0986; in the experiment with Torsin-1A (Homo sapiens) [7] it was 1.11; in the experiment with Torsin-1A (Homo sapiens) [8], 1.42; in experiment [9] it was 1.96. In addition, the composite z-score in experiment [11] is 0.0751. For the same molecule, the z-score in experiment [2] was -3.34 (inactive); in [3], 12.1 (active); in experiment [4] it was -0.14 (inactive); in experiment [10] it was 0.811 (inactive); in experiment [12], 20.1 (active); in experiment [13] it was 4.54 (inactive). Also, the z-score was 1.7 (inactive) in experiment [14]; 0.923 (inactive) in experiment [15]; -0.474 in experiment [16]; -0.557 (inactive) in experiment [17]; -0.142 (inactive) in [18]; -1.87 in experiment [19]. Further, the z-score in [20] was 0.153.

In the case of `COCCOC(=O)N1C(=O)[C@@]2(c3cc(C#CC4(O)CCCCCC4)ccc31)[C@H](c1ccccc1OCCO)N1[C@H](c3ccccc3)[C@H](c3ccccc3)OC(=O)[C@H]1[C@@H]2C(=O)Nc1nc2ccccc2s1`, the composite z-score in experiment [1] is 0.478; in [5] it was 0.16; in experiment [6] it was -0.0468; in the experiment with Torsin-1A (Homo sapiens) [7] it was 1.2; with Torsin-1A (Homo sapiens) [8], 0.663; in experiment [9], 1.52. In experiment [11], this molecule gave a composite z-score of -0.105. For the same molecule, the z-score in [2] was -4.73 (inactive); in experiment [3] it was 0.802 (inactive); in experiment [4], -1.05 (inactive); in experiment [10], 2.49 (inactive); in experiment [12], 3.33 (inactive); in experiment [13], 0.299 (inactive). Also, the z-score is 0.851 (inactive) in experiment [14]; -0.515 (inactive) in experiment [15]; 1.02 in experiment [16]; 1.27 (inactive) in experiment [17]; -0.694 (inactive) in experiment [18]; 0.339 in experiment [19]. Also, the z-score in experiment [20] is -0.997.

In the case of `C=CCNC(=O)[C@H]1[C@@H]2C(=O)O[C@@H](c3ccccc3)[C@@H](c3ccccc3)N2[C@@H](c2ccccc2OCCO)[C@]12C(=O)N(C(=O)OCCOC)c1ccc(C#CCCO)cc12`, the composite z-score in experiment [1] was 0.641; in experiment [5], 0.876; in experiment [6] it was 0.561; with Torsin-1A (Homo sapiens) [7], 1.02; with Torsin-1A (Homo sapiens) [8], 0.546; in experiment [9], 0.861. Further, the composite z-score in [11] was 1.12. The z-score in [2] was -3.68 (inactive); in [3], 0.472 (inactive); in experiment [4] it was 3.22 (inactive); in experiment [10], 1.4 (inactive); in experiment [12] it was 2.84 (inactive); in experiment [13], 1.32 (inactive). Moreover, the z-score was -0.383 (inactive) in [14]; 0.875 (inactive) in experiment [15]; 0.0195 in [16]; 1.74 (inactive) in [17]; 1.42 (inactive) in [18]; 1.01 in experiment [19]. In addition, in experiment [20], the z-score was 0.822.
